About 3,000 (1%) of roughly 290,000 compounds were called active. No stated cut-off is given here; in the data, active means inhibition mostly above about 36% (no sharp cut-off); inactive means mostly below about 34%. The sample as a whole holds a higher share of actives than the screen did.
Assay: NOD1 signaling inhibitors, primary screen, cell-based, luminescence, uHTS (AID 1578);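 further: HEK-293T reporter cells stimulated with the NOD1 agonist gamma-tri-DAP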
Conditions: NOD1-driven NF-kB luciferase reporter cells, at 4 µM, active compounds read high

SMILES	inhibition
Cc1c(Cl)cccc1NC(=O)Nc1ccccc1C(N)=O	-30% (inactive)
COc1ccc(OCC(=O)Nc2ccc3c(c2)nc(CCN2CCCCC2)n3C)cc1	-22.2% (inactive)
CCOC(=O)N1CCC(N(CCN(C)C)C(=S)Nc2cc(Cl)cc(Cl)c2)CC1	65.6% (active)
C[C@]12CC(O)C3C(CCC4=CC(=O)CC[C@@]43C)C1CCC2c1csc(-c2ccccc2)n1 (some centres not stated)	15.3% (inactive)
CN(C(=O)COc1ccc(Cl)cc1Cl)c1nnc(C23CC4CC(CC(C4)C2)C3)s1	-34.1% (inactive)
Cc1nnc(NC(=O)CN2CCN(Cc3c(Cl)cccc3Cl)CC2)s1	2.8% (inactive)
CCOc1cccc2sc(N(CCN(C)C)C(=O)CCS(=O)(=O)c3ccccc3)nc12	-29% (inactive)
CCCN1C=CC(=C2C(=O)c3ccccc3C2=O)C=C1	97.9% (inactive)
O=C(Nc1nnc(S(=O)(=O)N2CCCCC2)s1)c1ccc(Cl)cc1	37.5% (inactive)
Cc1ccc(C(=O)Nc2cccc(C(F)(F)F)c2)cc1Nc1ccccn1	-7.5% (inactive)
Cc1ccc(C(=O)NC(=S)/C=C2\N(C)c3ccccc3C2(C)C)cc1	15.2% (inactive)
Oc1ccc2oc3c(c2c1/C=N/n1cnnc1)CCCC3	59.5% (active)
CC(=O)Nc1ccc(NC(=O)CCOc2cc(C)ccc2C)cc1	46.4% (inactive)
CCSc1nsc(NC(=O)Nc2ccc(F)cc2F)n1	26% (inactive)
Cc1ccc(O)c(C(CC(=O)NCc2ccco2)c2ccccc2)c1 (configuration not stated)	-21.1% (inactive)
CN(C)/C=C(\C=N\OCc1ccc(Cl)cc1Cl)C(=O)Nc1ccc(Cl)c(Cl)c1	95.7% (active)
C=C1CCC[C@]2(C)C[C@H]3OC(=O)C(CN4CC(C)OC(C)C4)[C@H]3C[C@@H]12 (some centres not stated)	-4.7% (inactive)
Cc1c(Cc2ccccc2)c(=O)n2c([nH]c3ccccc32)c1C#N	90.3% (active)
O=Cc1c(NCCN2CCOCC2)c2ccccc2[nH]c1=O	59.2% (active)
CC1(C)Oc2nc3ccccc3n2/C1=C\C#N	42% (active)
CCC(=O)N1CCc2cc(S(=O)(=O)Nc3ccccc3C)ccc21	3.4% (inactive)

SMILES	inhibition
N#C/C(=C(/O)c1ccccc1F)c1nc2cc(C(F)(F)F)ccc2s1	-28.9% (inactive)
COc1ccc(NC(=O)CSc2[nH]c(=O)cc(C)c2C#N)cc1OC	-23.7% (inactive)
COc1ccc(CC(=O)Nc2ccc(OC)nc2)cc1	-29.9% (inactive)
CC(Sc1nnc(CC(=O)Nc2ccccc2F)n1C)C(=O)Nc1nccs1 (configuration not stated)	-32.4% (inactive)
CC(=O)Nc1ccc(-c2csc(-c3cccnc3)n2)cc1	-31.8% (inactive)
COc1ccc(/C=C/C(=O)C(C(N)=O)=C2SCCS2)cc1	-16.2% (inactive)
O=c1c2ccccc2cnn1Cc1ccc(Br)cc1F	-29.7% (inactive)
Nc1cc(=O)[nH]n1C1CCN(c2ccccc2)CC1	-4% (inactive)
O=C(Nc1cccnc1)c1cccc(S(=O)(=O)N2CCOCC2)c1	-21% (inactive)
Cc1cc(=O)c2ccc(C(F)(F)F)cc2[nH]1	-14.1% (inactive)
Cc1cc(C=C2C(=O)c3ccccc3C2=O)c(C)n1-c1ccccc1	32.4% (inactive)
CCn1c(-c2ccccc2)c(C(=O)O)c2ccccc21	-1.6% (inactive)
C=CCc1cc(Cl)ccc1OCCNCCOC	43.2% (active)
c1ccc2c(CCNc3ncnc4nc[nH]c34)cccc2c1	62% (active)
Cc1noc(-c2ccccc2)c1NC(=O)Nc1ccccc1	2% (inactive)
Cc1ccc2nc(-c3cc(-c4ccccc4)no3)cn2c1	-4.9% (inactive)
Cc1cc(S(=O)(=O)NCCc2ccccc2)c(C)s1	15.9% (inactive)
CC(C)(C)C(=O)NC1=NN(c2c(Cl)cc(Cl)cc2Cl)C(=O)C1	-19.7% (inactive)
Cc1nc2cc(-c3ccccc3)sc2c(=O)n1N	95.4% (active)
COc1ccc(S(=O)(=O)NC(Cc2ccccc2)C(=O)O)cc1 (configuration not stated)	-1.3% (inactive)
NC(=O)CSc1nc2ccccc2c(=O)n1Cc1ccccc1	-16% (inactive)

SMILES	inhibition
O=C(Nc1scc(-c2cccs2)c1C(=O)O)c1cccs1	-40.1% (inactive)
CC(=O)OC(C(=O)NC1CCCCC1)c1ccccc1F (configuration not stated)	-33.2% (inactive)
Cc1cc(C(=O)COC(=O)c2ccc(O)cc2)c(C)n1Cc1ccco1	-37.3% (inactive)
CCOC(=O)c1c(Nc2ccccc2)sc(/C=C2\C=Nc3ccccc32)c1O	-68% (inactive)
COc1ccc(-c2nn(-c3ccccc3)cc2C(=O)O)cc1	18.9% (inactive)
CC(C)(C)NCC(O)(c1ccc(Cl)cc1)c1ccc(Cl)cc1	-30.2% (inactive)
COCc1cc(=O)[nH]c(=S)[nH]1	-3.8% (inactive)
CC(=O)c1c(C)[nH]c(C(=O)Nc2nc(C)cs2)c1C	12.4% (inactive)
FCCCOc1ccc(-c2ccnc(-c3ccccc3)n2)cc1	-45.6% (inactive)
O=C(N/N=C/c1ccc([N+](=O)[O-])cc1)c1cccc(N2CCCC2=O)c1	-9.3% (inactive)
COc1ccc(C=O)cc1Cn1ccnc1	-23% (inactive)
COc1ccc(C(=O)Oc2ccc(N(C)S(=O)(=O)c3ccccc3)cc2)cc1[N+](=O)[O-]	8.9% (inactive)
O=S(=O)(C/C(=C/CO)S(=O)(=O)c1ccccc1)c1ccccc1	100% (active)
CCN1C(=O)N(CC)C2NC(=S)NC21 (configuration not stated)	8.6% (inactive)
O=C(Cc1ccccc1F)OCN1C(=O)c2ccccc2C1=O	-15.6% (inactive)
N#C/C(=C(/O)c1ccc([N+](=O)[O-])o1)c1nc2ccccc2[nH]1	-7.3% (inactive)
O=c1[nH]c2ccc(Cl)cc2c(-c2ccccc2)c1SC(=S)N1CCCCC1	47% (inactive)
O=C(Cc1cccc2ccccc12)N/N=C/c1ccc(Sc2cccc3cccnc23)o1	61.9% (inactive)
COc1ccc(-n2c(SCC(=O)Nc3ncc(Cl)cc3Cl)nc3ccccc32)cc1	58.9% (active)
CCc1ccc(-n2nnnc2SCC(=O)Nc2ccc(NC(C)=O)cc2)cc1	-3.5% (inactive)
